Measurements: the supplement of paper PMC8975748
Structures can show the parent of a compound that is named as a salt. ± gives the standard deviation of the averaged measurements.

Legend:
[1] = tested on: Saccharomyces cerevisiae BY4741 SeMeCo community; assay: mean cell size (pixel area) (pixels); higher = larger cells; settings: 10 µM; 24 h; SM minimal medium
Method in brief: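 For 24 h, 70 µl of yeast culture diluted to OD600 = 0.3 from an overnight preculture at OD600 = 1.0 was kept in SM medium in 384-well plates acoustically predosed with drug, final 10 µM. The strain was Saccharomyces cerevisiae BY4741 forming a fluorescent community of four plasmids, each complementing one auxotrophy and carrying a fluorescent marker. Automated confocal microscopy of paraformaldehyde-fixed cells, analysed in Harmony, provided mean cell pixel area per well, which was averaged over 3 replicates. Same SeMeCo high-content imaging drug screen: Selleck FDA-approved drugs at 10 µM, 24 h in SM medium, 384-well plates, 3 replicates.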

[2] = tested on: Saccharomyces cerevisiae BY4741 SeMeCo community; assay: z-score of prototroph abundance vs DMSO median; higher = larger share of this subpopulation than in DMSO controls; settings: 10 µM; 24 h; SM minimal medium; subpopulation (auxotrophy): Prototroph
Method in brief: (§1)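 Four plasmids, each restoring a single auxotrophy and encoding a distinct fluorescent protein, were carried by a Saccharomyces cerevisiae BY4741 community. After overnight growth to OD600 1.0 and dilution to 0.3, 70 µl per well was grown for 24 h in minimal SM medium on 384-well plates acoustically predosed with library drugs at 10 µM final. Following paraformaldehyde fixation, automated confocal microscopy was used, with single-auxotroph fluorescent strains defining thresholds and autofluorescence correction. Subpopulation abundance was then scored as a z-score against the vehicle-well median.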

[3] = tested on: Saccharomyces cerevisiae BY4741 SeMeCo community; assay: z-score of subpopulation abundance vs DMSO median, subpopulation auxotrophic for M; higher = larger share of this subpopulation than in DMSO controls; settings: 10 µM; 24 h; SM minimal medium; subpopulation (auxotrophy): M
Method in brief: as §1

[4] = tested on: Saccharomyces cerevisiae BY4741 SeMeCo community; assay: z-score of subpopulation abundance vs DMSO median, subpopulation auxotrophic for L; higher = larger share of this subpopulation than in DMSO controls; settings: 10 µM; 24 h; SM minimal medium; subpopulation (auxotrophy): L
Method in brief: as §1

[5] = tested on: Saccharomyces cerevisiae BY4741 SeMeCo community; assay: z-score of subpopulation abundance vs DMSO median, subpopulation auxotrophic for U; higher = larger share of this subpopulation than in DMSO controls; settings: 10 µM; 24 h; SM minimal medium; subpopulation (auxotrophy): U
Method in brief: as §1

[6] = tested on: Saccharomyces cerevisiae BY4741 SeMeCo community; assay: z-score of subpopulation abundance vs DMSO median, subpopulation auxotrophic for H; higher = larger share of this subpopulation than in DMSO controls; settings: 10 µM; 24 h; SM minimal medium; subpopulation (auxotrophy): H
Method in brief: as §1

[7] = tested on: Saccharomyces cerevisiae BY4741 SeMeCo community; assay: z-score of subpopulation abundance vs DMSO median, subpopulation auxotrophic for LU; higher = larger share of this subpopulation than in DMSO controls; settings: 10 µM; 24 h; SM minimal medium; subpopulation (auxotrophy): LU
Method in brief: as §1

[8] = tested on: Saccharomyces cerevisiae BY4741 SeMeCo community; assay: z-score of subpopulation abundance vs DMSO median, subpopulation auxotrophic for LM; higher = larger share of this subpopulation than in DMSO controls; settings: 10 µM; 24 h; SM minimal medium; subpopulation (auxotrophy): LM
Method in brief: as §1

[9] = tested on: Saccharomyces cerevisiae BY4741 SeMeCo community; assay: z-score of subpopulation abundance vs DMSO median, subpopulation auxotrophic for HU; higher = larger share of this subpopulation than in DMSO controls; settings: 10 µM; 24 h; SM minimal medium; subpopulation (auxotrophy): HU
Method in brief: as §1

[10] = tested on: Saccharomyces cerevisiae BY4741 SeMeCo community; assay: z-score of subpopulation abundance vs DMSO median, subpopulation auxotrophic for HLU; higher = larger share of this subpopulation than in DMSO controls; settings: 10 µM; 24 h; SM minimal medium; subpopulation (auxotrophy): HLU
Method in brief: as §1

[11] = tested on: Saccharomyces cerevisiae BY4741 SeMeCo community; assay: z-score of subpopulation abundance vs DMSO median, subpopulation auxotrophic for HLM; higher = larger share of this subpopulation than in DMSO controls; settings: 10 µM; 24 h; SM minimal medium; subpopulation (auxotrophy): HLM
Method in brief: as §1

[12] = tested on: Saccharomyces cerevisiae BY4741 SeMeCo community; assay: z-score of subpopulation abundance vs DMSO median, subpopulation auxotrophic for HUM; higher = larger share of this subpopulation than in DMSO controls; settings: 10 µM; 24 h; SM minimal medium; subpopulation (auxotrophy): HUM
Method in brief: as §1

[13] = tested on: Saccharomyces cerevisiae BY4741 SeMeCo community; assay: z-score of subpopulation abundance vs DMSO median, subpopulation auxotrophic for LUM; higher = larger share of this subpopulation than in DMSO controls; settings: 10 µM; 24 h; SM minimal medium; subpopulation (auxotrophy): LUM
Method in brief: as §1

[14] = tested on: Saccharomyces cerevisiae BY4741 SeMeCo community; assay: z-score of subpopulation abundance vs DMSO median, subpopulation auxotrophic for HLUM; higher = larger share of this subpopulation than in DMSO controls; settings: 10 µM; 24 h; SM minimal medium; subpopulation (auxotrophy): HLUM
Method in brief: as §1

[15] = tested on: Saccharomyces cerevisiae BY4741 SeMeCo community; assay: z-score of subpopulation abundance vs DMSO median, subpopulation auxotrophic for HM; higher = larger share of this subpopulation than in DMSO controls; settings: 10 µM; 24 h; SM minimal medium; subpopulation (auxotrophy): HM
Method in brief: as §1

[16] = tested on: Saccharomyces cerevisiae BY4741 SeMeCo community; assay: z-score of subpopulation abundance vs DMSO median, subpopulation auxotrophic for HL; higher = larger share of this subpopulation than in DMSO controls; settings: 10 µM; 24 h; SM minimal medium; subpopulation (auxotrophy): HL
Method in brief: as §1

[17] = tested on: Saccharomyces cerevisiae BY4741 SeMeCo community; assay: z-score of subpopulation abundance vs DMSO median, subpopulation auxotrophic for UM; higher = larger share of this subpopulation than in DMSO controls; settings: 10 µM; 24 h; SM minimal medium; subpopulation (auxotrophy): UM
Method in brief: as §1

| SMILES | mean cell size [1] | z-score of prototroph abundance [2] | z-score of subpopulation abundance [3] | z-score of subpopulation abundance [4] | z-score of subpopulation abundance [5] | z-score of subpopulation abundance [6] | z-score of subpopulation abundance [7] | z-score of subpopulation abundance [8] | z-score of subpopulation abundance [9] | z-score of subpopulation abundance [10] | z-score of subpopulation abundance [11] | z-score of subpopulation abundance [12] | z-score of subpopulation abundance [13] | z-score of subpopulation abundance [14] | z-score of subpopulation abundance [15] | z-score of subpopulation abundance [16] | z-score of subpopulation abundance [17] |
| --- | --- | --- | --- | --- | --- | --- | --- | --- | --- | --- | --- | --- | --- | --- | --- | --- | --- |
| C[C@]12CC[C@@H]3c4ccc(O)cc4CC[C@H]3[C@@H]1C[C@@H](O)[C@@H]2O [Estriol] | 12.41 ± 0.12 | 0.65 | -0.11 | 0.63 | -0.19 | 0.24 | -0.08 | 0.01 | -0.16 | -0.08 | 0.3 | -0.83 | -0.23 | -0.69 |  |  |  |
| CN1CCC(=C2c3ccccc3C=Cc3ccccc32)CC1 [Cyproheptadine hydrochloride] | 12.61 ± 0.097 | 0.23 | -0.18 | 0.25 | 0.43 | -0.32 | 0.02 |  | -0.56 | -0.31 | -0.45 | -0.68 | -0.73 | -0.08 | -0.58 | -0.02 |  |
| CCCN1C[C@H](C)[C@@H](O)[C@](C)(O)[C@@H](CC)OC(=O)[C@H](C)[C@@H](O[C@H]2C[C@@](C)(OC)[C@@H](O)[C@H](C)O2)[C@H](C)[C@@H](O[C@@H]2O[C@H](C)C[C@H](N(C)C)[C@H]2O)[C@](C)(O)C[C@H]1C [Gamithromycin] | 12.3 ± 0.13 | -0.29 | -0.59 | 0.42 |  | 2.25 | -0.16 |  | -0.26 | 0.75 | -0.18 | 0.28 | -0.04 | -0.18 | 0.24 | 0.97 | -0.02 |
| CN1[C@@H](CC(=O)c2ccccc2)CCC[C@H]1C[C@H](O)c1ccccc1 [Lobeline hydrochloride] | 12.5 ± 0.23 | 0.02 | 1.16 | -0.58 |  | -0.65 | -0.23 | -0.29 | -0.75 | -0.94 | -0.48 | 0.22 | -0.75 | 0.01 |  | -0.13 |  |
| Cc1cc(CC(C)CC(C)(C)C)n(O)c(=O)c1 (stereo not given) [Piroctone Olamine] | 12 ± 0.34 | -16.9 | 0.45 | 1.41 | 1.32 | 3.62 | 2.47 |  | 31.8 | 20.3 | 39.5 | 30.2 |  | 16.6 | 24 | 14.6 |  |
| Cc1c[nH]c(=O)[nH]c1=O [Thymine] | 12.4 ± 0.22 | -0.52 | 0.85 | 0.24 | 0.76 |  | 0.49 | -0.22 |  | 0.71 | 0.64 | 0.09 | 0.24 | 0.51 |  | -0.04 |  |
| O=C(Nc1c(Cl)cncc1Cl)c1ccc(OC(F)F)c(OCC2CC2)c1 [Roflumilast] | 12.4 ± 0.14 | 0.36 | 0.29 | -0.2 | 0.07 | -0.65 | 0.34 |  | 0.22 | -0.37 | -0.77 | -0.17 | -0.56 | -0.84 | -0.18 | -0.5 | 0.24 |
| CCC[C@@H]1C[C@@H](C(=O)N[C@@H]([C@H]2O[C@H](SC)[C@H](OP(=O)(O)O)[C@@H](O)[C@H]2O)[C@H](C)Cl)N(C)C1 [Clindamycin Phosphate] | 12 ± 0.22 | -0.33 | 0.65 | -0.86 | 0.48 | -0.77 | 0.78 |  | -0.25 | -0.85 | -0.65 | 0.81 | -0.05 | -0.47 | 0.11 | -0.71 | 1.19 |
| C/C(=C\C(=O)OCCCCCCCCC(=O)O)C[C@@H]1OC[C@H](C[C@@H]2O[C@H]2[C@@H](C)[C@H](C)O)[C@@H](O)[C@H]1O [Mupirocin calcium] | 12.2 ± 0.29 | -0.73 | -0.19 | -0.72 |  | 0.77 | 0.56 |  | 1.13 | 0.12 | -0.09 | 1.29 | 0.39 | -0.25 | 0.83 | -0.37 | 1.73 |
| CCCCN1CCCCC1C(=O)Nc1c(C)cccc1C (stereo not given) [Bupivacaine HCl] | 12.48 ± 0.1 |  | 0.05 | -0.57 | 0.36 | 0.67 | -0.05 | -0.93 | -0.26 | -0.41 | 0.32 | -0.41 | -0.72 | -0.67 |  | -0.36 | 0.27 |
| COCCCOc1ccnc(C[S+]([O-])c2nc3ccccc3[nH]2)c1C (stereo not given) [Rebeprazole sodium] | 12.5 ± 0.13 | -0.38 | 0.58 | -0.68 |  | -0.76 | -0.77 | 0.03 |  | 1.09 | -0.22 | 0.36 | 0.11 | 0.04 |  | -0.55 | 0.75 |
| CC[C@@H]([C@H](C)O)n1ncn(-c2ccc(N3CCN(c4ccc(OC[C@@H]5CO[C@@](Cn6cncn6)(c6ccc(F)cc6F)C5)cc4)CC3)cc2)c1=O [Posaconazole] | 12.34 ± 0.068 | -11.6 | -1.66 | -0.49 | 0.25 | 16.6 | 3.33 | 4.46 | 16.4 | 14.4 | 14.9 | 11.8 |  | 12.3 |  | 10.8 | 10.8 |
| CC(C(=O)O)c1ccc2c(c1)Cc1cccnc1O2 (stereo not given) [Pranoprofen] | 12.56 ± 0.067 |  | -0.49 | -0.28 |  |  | -0.35 |  | 0.43 | -0.3 | 0.61 | 0.27 | -0.12 | -0.06 | 0.14 | -0.22 |  |
| C[C@@H](CN1CC(=O)NC(=O)C1)N1CC(=O)NC(=O)C1 [Dexrazoxane HCl (ICRF-187, ADR-529)] | 12.49 ± 0.096 | 0.46 | 0.18 | -1.96 | 0.64 | -0.64 | -0.36 |  | -0.7 | -1.07 | -0.81 | -0.23 | -0.98 | -0.79 | -0.36 | -1.52 | 0.22 |
| CN1CCN(c2c(F)cc3c(=O)c(C(=O)O)cn4c3c2OCN4C)CC1 [Marbofloxacin] | 12.1 ± 0.38 | 0.49 | 0.52 | -1.17 | 0.59 | -1.41 | 0.12 |  | -0.06 | -0.27 | -0.54 | 0.33 | -0.82 | -0.72 | -0.43 | -0.85 | -0.02 |
